Sampled rows, rich in hits. Any-hit rate of the full collection: about 3.5%.
BoNT-A LC inh2 = BoNT A light chain protease inhibition; multiplex microsphere protease substrate cleavage, flow cytometry; inhibition, % at 10 µM; 0.17% of 360,000 active; AID 588499
3CLpro inhibitor = SARS-CoV 3CLpro protease inhibition; AID 1706; recombinant SARS-CoV 3CLpro, quenched FRET peptide cleavage; 0.14% of 290,000 active; P0C6X7; inhibition, % at 6 µM; in the data active = inhibition above about 12%
BoNT-F LC inh = BoNT F light chain protease inhibition; Multiplex microsphere protease cleavage assay, flow cytometry; inhibition, % at 10 µM; 0.22% of 360,000 active; AID 588497; in the data active = inhibition above about 35%, passing the limit was not always enough; inconclusive = no clear call, values can overlap the other calls
Bead autofluor = counter-screen for toxin protease inhibitors: compound fluorescence | AID 624483 | compound autofluorescence counterscreen, microsphere flow cytometry; stronger effect = higher value | 3.1% of 360,000 active | fluorescence intensity (test concentration not listed); in the data active = fluorescence intensity above about 16000; inconclusive = no clear call, values can overlap the other calls
Anthrax LF prot = anthrax lethal factor protease inhibition | P15917 | multiplex microsphere protease cleavage assay, LF | inhibition, % at 10 µM | 0.12% of 360,000 active
Target sequence (P15917 whole entry, looked up): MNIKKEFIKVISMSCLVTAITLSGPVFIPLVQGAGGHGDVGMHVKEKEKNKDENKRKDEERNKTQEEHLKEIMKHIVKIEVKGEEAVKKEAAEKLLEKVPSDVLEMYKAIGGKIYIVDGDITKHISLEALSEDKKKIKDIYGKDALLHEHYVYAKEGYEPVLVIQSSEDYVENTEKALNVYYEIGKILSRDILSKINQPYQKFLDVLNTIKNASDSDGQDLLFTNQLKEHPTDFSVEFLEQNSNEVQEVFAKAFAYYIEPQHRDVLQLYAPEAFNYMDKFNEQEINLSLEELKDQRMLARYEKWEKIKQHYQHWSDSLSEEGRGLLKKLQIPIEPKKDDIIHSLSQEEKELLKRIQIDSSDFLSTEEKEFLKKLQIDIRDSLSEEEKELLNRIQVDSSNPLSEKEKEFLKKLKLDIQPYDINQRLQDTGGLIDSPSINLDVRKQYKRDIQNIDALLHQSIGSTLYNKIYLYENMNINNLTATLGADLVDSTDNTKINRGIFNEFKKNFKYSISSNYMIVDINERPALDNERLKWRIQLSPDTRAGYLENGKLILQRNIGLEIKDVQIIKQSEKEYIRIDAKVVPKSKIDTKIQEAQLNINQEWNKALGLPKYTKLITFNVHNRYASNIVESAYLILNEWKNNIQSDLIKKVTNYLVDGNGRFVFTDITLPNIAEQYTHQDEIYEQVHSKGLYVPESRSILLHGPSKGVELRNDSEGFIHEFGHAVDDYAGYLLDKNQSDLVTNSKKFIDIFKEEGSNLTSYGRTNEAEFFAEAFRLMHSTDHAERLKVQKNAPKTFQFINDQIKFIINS
Hits are given with their value; i = inactive; ? = inconclusive; nt = no result shown. Rule as the data show it, unless noted: active = inhibition above about 30%; inconclusive = no clear call, values can overlap the other calls; inactive = below that.

SMILES | BoNT-A LC inh2 | 3CLpro inhibitor | BoNT-F LC inh | Bead autofluor | Anthrax LF prot
Cc1cc(NC(=O)C2C3C=CC(C3)C2C(=O)O)no1 (centres undefined) | i | i | i | i | i
C=CCn1c(-c2cccc3ccccc23)n[nH]c1=S | i | i | i | 21011 | i
O=C(NCCCN1CCCC1=O)Nc1ccc([N+](=O)[O-])cc1 | i | i | i | i | i
Cc1cc(Nc2ccc(F)cc2)nc(N)n1 | i | i | i | 23182 | i
Cc1cc(C)c(OCCCCNCc2ccccc2)c(Cl)c1 | ? | i | i | 21662 | i
CCOc1ccc(-c2nnc(SCC(=O)N(CC)CC)n2N)cc1 | i | i | i | 21180 | i
COc1ccc(C(=O)Nc2sc3c(c2C(=O)NCc2ccco2)CCCC3)cc1OC | i | i | i | i | i
CC(C)n1c(N2CCCC2)nc2c1c(=O)[nH]c(=O)n2C | i | i | i | i | i
Cc1ccccc1N1C(=O)NC(=O)/C(=C\c2cnn(-c3ccccc3)c2)C1=O | i | i | i | i | i
Cc1ccc(N=Cc2ccc(O)cc2O)cc1F | ? | i | i | 21566 | i
Cc1ccc(-n2c(C3CC3c3ccc(Cl)cc3)n[nH]c2=S)cc1 (centres undefined) | i | i | i | 23745 | i
Fc1ccccc1OCCCN1CCOCC1 | i | i | i | 17023 | i
Cc1ccc(C(=O)OCC(=O)c2ccccc2)cc1 | i | i | i | i | i
O=C(c1cccs1)N(Cc1ccco1)C1CCS(=O)(=O)C1 (centres undefined) | i | i | i | 22695 | i
Cc1nn(C)cc1CNC(=O)c1ccc(Br)o1 | i | i | i | 20359 | i
O=C(Nc1cnn(Cc2ccc(Cl)cc2)c1)c1cnccn1 | i | i | i | 19189 | i
COc1cccc(/C=N/NC(=O)c2cc3c(OC)c(OC)ccc3[nH]2)c1OC | i | i | i | i | i
COc1ccc(-c2nc3ccccc3[nH]2)cc1 | i | i | i | i | i
CCCCCCCNC(=O)C1CC(=O)N(C)C(=Nc2ccc(OC)cc2)S1 (centres undefined) | i | i | i | i | i
O=C(NCCn1c(C(F)(F)F)nc2cc(C(F)(F)F)ccc21)[C@H]1CCCN1c1nc(CN2CCCCC2)cs1 | i | i | i | i | i
COC(=O)CN(c1ccc2c(c1)OCO2)S(C)(=O)=O | i | i | i | 24591 | i
COc1cc(S(=O)(=O)Nc2cccc(C(=O)O)c2)c(OC)cc1Cl | ? | i | i | 20274 | i
CC(OC(=O)c1cccnc1SCc1cc(=O)n2ccccc2n1)c1ccccn1 (centres undefined) | i | i | i | 16644 | i
CC(=O)NC(c1ccccc1)c1cccnc1 (centres undefined) | i | i | i | 16197 | i
CC(C)(C)Cc1nc(-c2ccc(Cl)cc2)no1 | i | i | i | 21458 | i
SMILES | BoNT-A LC inh2 | 3CLpro inhibitor | BoNT-F LC inh | Bead autofluor | Anthrax LF prot
O=C1CC(=O)N(CCc2ccccc2)C(=O)N1CCc1ccccc1 | i | i | i | 22637 | i
CC(c1ccccc1)C1C(C#N)=C(N)OC2=C1C(=O)CC(C)(C)C2 (centres undefined) | i | i | i | 23366 | i
CC(OC(=O)c1cc(=O)c2ccccc2o1)C(=O)c1ccccc1 (centres undefined) | i | nt | i | i | i
CCOn1c(-n2nc(C)cc2C)nc2ccccc2c1=O | i | i | i | 20487 | i
O=C(/C=C/c1c(Cl)cccc1Cl)Nc1ccncc1 | i | i | i | 20186 | i
CC(C)CNC(=O)NC(=O)COC(=O)COc1ccc(Cl)cc1Cl | i | i | i | i | i
CCCc1nc2ccc(C(=O)OC)cn2c1Cc1ccccc1C(F)(F)F | i | nt | i | i | i
O=C(O)Cn1nc2ccccc2n1 | ? | i | i | 22940 | i
Cc1ccc(OCC(=O)OC2CCS(=O)(=O)C2)cc1 (centres undefined) | ? | i | ? | ? | ?
O=C(NC1CCCCCC1)C1c2ccccc2C(=O)N1CCCN1CCOCC1 (centres undefined) | ? | i | i | 20267 | i
COc1ccccc1NC(=O)c1ccccc1-c1nc(-c2ccccc2OC)no1 | i | i | i | 21774 | i
Cc1ccc(S(=O)(=O)NC(=O)C2(C)CCN2C(=O)Cc2ccc(-c3ccccc3)cc2)nc1 (centres undefined) | i | nt | i | i | i
NC(=O)C1(N2CCCCC2)CCN(CC(=O)Nc2ccccc2-c2ccccc2)CC1 | ? | i | i | i | i
N#CCSc1nc2ccccc2c(=O)n1CC1CCCC1 | i | i | i | i | i

Assay outcomes from PubChem.
